{
  "source": "PubChem BioAssay (NCI)",
  "note": "The panel holds about 83,000 compounds, 20% with a hit somewhere; the sample as a whole holds those more often.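 Step 1: grow cells in 96-well plates. Step 2: add test compound at a single concentration. Step 3: incubate 48 h. Step 4: record percent growth.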 Calls of active or inactive are those of the source. The calls were made as follows: active = growth percent below 10; inactive = the rest.",
  "data": [
    {"tested_on": "CAKI-1 renal", "test": "NCI-60 one-dose screen, 48 h (100 = growth as untreated, 0 = no growth, -100 = all killed)", "conditions": "10 µM unless noted", "values": [
      {"smiles": "CCN(C(C)=O)c1ccc([N+](=O)[O-])cc1", "growth": "102% (inactive)"},
      {"smiles": "O=S(=O)(c1ccc(NC(=S)NCc2cccnc2)cc1)N1CCCCC1", "growth": "29.1% (inactive)"},
      {"smiles": "O=S1(=O)c2ccccc2Oc2ccccc21", "growth": "92.9% (inactive)"},
      {"smiles": "C/C(=N\\N=C(/C)c1cccc([N+](=O)[O-])c1)c1cccc([N+](=O)[O-])c1", "growth": "99.5% (inactive)"},
      {"smiles": "OC(CBr)CCBr", "note": "(stereo not drawn)", "growth": "92.4% (inactive)"},
      {"smiles": "CC(=O)NC(CCc1ccc(Cl)c(Cl)c1)c1cccc(O)c(=O)c1", "note": "(stereo not drawn)", "growth": "-0.0278% (active)"},
      {"smiles": "CCCCCCCCCCCCCCCCCC(=O)NCCNC(=O)CCCCCCCCCCCCCCCCC", "growth": "83.3% (inactive)"},
      {"smiles": "COC1CC(OC(=O)c2ccc([N+](=O)[O-])cc2)C(COC(=O)c2ccc([N+](=O)[O-])cc2)O1", "note": "(stereo not drawn)", "growth": "94% (inactive)"},
      {"smiles": "CC(=O)NC(O)C(Cl)Cl", "note": "(stereo not drawn)", "growth": "92.3% (inactive)"},
      {"smiles": "CC(=O)c1cccc(O)c1", "growth": "97.9% (inactive)"},
      {"smiles": "C1C[S+]2CC[S+]1CC2", "growth": "108% (inactive)"},
      {"smiles": "COC1OC(C(COC(C)=O)OC(C)=O)C(OC(C)=O)C(OC(C)=O)C1OC(C)=O", "note": "(stereo not drawn)", "growth": "96.2% (inactive)"},
      {"smiles": "Cn1/c(=N\\N=C\\c2ccccc2OCCO)sc2ccccc21", "growth": "88.9% (inactive)"},
      {"smiles": "CC(C)(N)CO[C@H]1C[C@H]2CC[C@@]1(C)C2(C)C", "growth": "97% (inactive)"},
      {"smiles": "CCCC(=O)CC(=O)c1ccccc1", "growth": "107% (inactive)"},
      {"smiles": "Cc1onc(-c2ccccc2Cl)c1C(=O)Cl", "growth": "93.5% (inactive)"},
      {"smiles": "COC1OC(C(O)C(O)CO)C(O)C(O)C1O", "note": "(stereo not drawn)", "growth": "95.6% (inactive)"},
      {"smiles": "Cc1cc(=O)n(Nc2ccccc2)c(O)c1C#N", "growth": "92.5% (inactive)"}
    ]}
  ]
}
